Measured values published in PubChem BioAssay (EPA / NIEHS).
Inconclusive results are not listed. Active and inactive are the calls of the source. The calls were made as follows, unless noted: active = hit-call score of the fitted dose curve at least 0.9, where 1 is the maximum; inconclusive = response in the unintended direction; inactive = score below 0.9.

Key:
[1] = read-out: alkyl and aryl transferase (GSTA2), GSTA2 (gene 2939); test: CLD_GSTA2_24hr: CellzDirect (CLD) Gene Expression Assay for alkyl and aryl transferase (GSTA2) at 24 hours (AID 2283693)
Method in brief: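 GSTA2 transcript levels were quantified by quantitative nuclease protection assay in primary human hepatocytes 24 h after daily dosing with fresh solutions at multiple concentrations; 0.2% DMSO vehicle as baseline, cytotoxicity flagged morphologically.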

[2] = read-out: ABC Transporter (ABCB1), ABCB1 (gene 5243); test: CLD_ABCB1_48hr: CellzDirect (CLD) Gene Expression Assay for ABC Transporter (ABCB1) at 48 hours (AID 2283695)
Method in brief: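 ABCB1 mRNA was measured by quantitative nuclease protection assay (chemiluminescence) 48 h after dosing. Human hepatocyte cultures from two separate donors received fresh dosing solutions daily for two days, with 0.2% DMSO as vehicle. Positive-direction fit against DMSO.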

[3] = read-out: glucuronosyltransferase (UGT1A1), UGT1A1 (gene 54658); test: CLD_UGT1A1_24hr: CellzDirect (CLD) Gene Expression Assay for glucuronosyltransferase (UGT1A1) at 24 hours (AID 2283696)
Method in brief: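 UGT1A1 transcript induction was measured by quantitative nuclease protection assay (chemiluminescence) in human hepatocyte cultures 24 h after daily fresh dosing, with 0.2% DMSO as vehicle and baseline.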

[4] = read-out: Cytochrome P450 2C19 (Homo sapiens) (UniProt P33261); test: CLD_CYP2C19_48hr: CellzDirect (CLD) Gene Expression Assay for xenobiotic metabolism (CYP2C19) at 48 hours (AID 2283700);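 also: fitted upward so actives raise CYP2C19 mRNA above the 0.2% DMSO vehicle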
Method in brief: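 CYP2C19 mRNA induction read by chemiluminescent quantitative nuclease protection assay after 48 h, with fresh compound added daily for two days to cultured human liver hepatocytes. Activity fitted upward against 0.2% DMSO vehicle.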

[5] = read-out: Cytochrome P450 2C9 (Homo sapiens) (UniProt P11712); test: CLD_CYP2C9_48hr: CellzDirect (CLD) Gene Expression Assay for xenobiotic metabolism (CYP2C9) at 48 hours (AID 2283701; active = hit-call score of the fitted dose curve at least 0.9, where 1 is the maximum; inactive = score below 0.9)
Method in brief: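 mRNA level measured by quantitative nuclease protection (S1 digestion, chemiluminescent detection) in lysates of human primary hepatocytes exposed 48 h with daily re-dosing. Induction fitted positively versus 0.2% DMSO; morphology-based cytotoxicity flagged yes/no.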

[6] = read-out: xenobiotic metabolism (CYP1A2), CYP1A2 (gene 1544); test: CLD_CYP1A2_48hr: CellzDirect (CLD) Gene Expression Assay for xenobiotic metabolism (CYP1A2) at 48 hours (AID 2283703)
Method in brief: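 Cytotoxicity was flagged yes/no from morphology, while CYP1A2 transcript induction was detected by qNPA chemiluminescence after a 48-hour exposure. Human primary hepatocyte cultures from separate donors received fresh dosing solutions daily over two days, with 0.2% DMSO as vehicle and baseline.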

[7] = read-out: xenobiotic metabolism (CYP1A1), CYP1A1 (gene 1543); test: CLD_CYP1A1_48hr: CellzDirect (CLD) Gene Expression Assay for xenobiotic metabolism (CYP1A1) at 48 hours (AID 2283705)
Method in brief: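 CYP1A1 transcript measured by quantitative nuclease protection (chemiluminescent) 48 h after two daily treatments of human hepatocyte cultures, versus 0.2% DMSO. Morphology-based cytotoxicity flags accompany data; two donor preparations used.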

[8] = read-out: glucuronosyltransferase (UGT1A1), UGT1A1 (gene 54658); test: CLD_UGT1A1_48hr: CellzDirect (CLD) Gene Expression Assay for glucuronosyltransferase (UGT1A1) at 48 hours (AID 2283709);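 also: actives increase expression relative to DMSO so potency refers to induction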
Method in brief: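 Quantitative nuclease protection assay (chemiluminescent) for UGT1A1 mRNA at 48 h in human hepatocyte cultures from two donors, redosed daily with fresh solutions. Induction fitted relative to 0.2% DMSO; phase-contrast morphology annotated cytotoxicity.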

[9] = read-out: sulfotransferase (SULT2A), SULT2A1 (gene 6822); test: CLD_SULT2A_48hr: CellzDirect (CLD) Gene Expression Assay for sulfotransferase (SULT2A) at 48 hours (AID 2283710);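 also: hits raise SULT2A1 transcript above the 0.2% DMSO vehicle baseline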
Method in brief: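 SULT2A1 transcript measured by qNPA chemiluminescence in human primary hepatocyte cultures after 48 h, with fresh dosing solutions on two consecutive days; gain-of-signal fitting against 0.2% DMSO vehicle; cytotoxicity annotated from phase-contrast morphology.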

[10] = read-out: Cytochrome P450 3A4 (Homo sapiens) (UniProt P08684); test: CLD_CYP3A4_48hr: CellzDirect (CLD) Gene Expression Assay for xenobiotic metabolism (CYP3A4) at 48 hours (AID 2283698)
Method in brief: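 CYP3A4 induction read by qNPA chemiluminescence after 48 h, with fresh dosing solutions on consecutive days, in cultured human hepatocytes (two donors). Vehicle 0.2% DMSO as baseline; microscopy-based cytotoxicity annotated yes/no alongside data.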

[11] = CLD_ACTIN_48hr: CellzDirect (CLD) Gene Expression Assay for Baseline Control (Actin) at 48 hours (AID 2283702)
Method in brief: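 Background-control actin mRNA read by qNPA chemiluminescence at 48 h. Human hepatocyte cultures from two donors received fresh multi-concentration chemical doses daily for two days; 0.2% DMSO served as vehicle baseline.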

[12] = read-out: alkyl and aryl transferase (GSTA2), GSTA2 (gene 2939); test: CLD_GSTA2_48hr: CellzDirect (CLD) Gene Expression Assay for alkyl and aryl transferase (GSTA2) at 48 hours (AID 2283708);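 also: active means mRNA induction above DMSO vehicle baseline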
Method in brief: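 GSTA2 mRNA quantified by qNPA chemiluminescence in human primary hepatocyte lysates after 48 h of daily fresh chemical dosing. Increases fitted against 0.2% DMSO vehicle baseline; cytotoxicity from morphology annotated yes/no.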

[13] = read-out: organic anion transporter (SLCO1B1), SLCO1B1 (gene 10599); test: CLD_SLCO1B1_48hr: CellzDirect (CLD) Gene Expression Assay for organic anion transporter (SLCO1B1) at 48 hours (AID 2283707)
Method in brief: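 SLCO1B1 transcript quantified by qNPA with chemiluminescent readout after 48 h of once-daily chemical exposure. Cultured human primary hepatocytes came from two donors, with 0.2% DMSO vehicle; positive-direction fitting against DMSO, cytotoxicity flagged by morphology.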

[14] = read-out: Cytochrome P450 2B6 (Homo sapiens) (UniProt P20813); test: CLD_CYP2B6_48hr: CellzDirect (CLD) Gene Expression Assay for xenobiotic metabolism (CYP2B6) at 48 hours (AID 2283699);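 also: actives raise transcript level above DMSO so potency reflects induction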
Method in brief: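 CYP2B6 transcript induction, read by quantitative nuclease protection (S1 digestion, chemiluminescent detection) 48 h after dosing, is fitted upward against 0.2% DMSO. Cultured human liver primary cells, two donor preparations, received fresh chemical daily over multiple concentrations.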

[15] = read-out: Broad substrate specificity ATP-binding cassette transporter ABCG2 (Homo sapiens) (UniProt Q9UNQ0); test: CLD_ABCG2_48hr: CellzDirect (CLD) Gene Expression Assay for ABC Transporter (ABCG2) at 48 hours (AID 2283704)
Method in brief: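 ABCG2 transcript measured at 48 h by quantitative nuclease protection (chemiluminescent) and fitted for increase relative to 0.2% DMSO. Hepatocyte cultures from separate donors got fresh compound daily over two days; morphology annotated cytotoxicity.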

[16] = read-out: Glyceraldehyde-3-phosphate dehydrogenase (Homo sapiens) (UniProt P04406); test: CLD_GAPDH_48hr: CellzDirect (CLD) Gene Expression Assay for Baseline Control (Glyceraldehyde 3-phosphate dehydrogenase) at 48 hours (AID 2283706);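 also: active means higher GAPDH mRNA than DMSO vehicle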
Method in brief: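 GAPDH baseline-control readout: qNPA chemiluminescent mRNA quantitation in human liver primary cells 48 h after daily dosing on two consecutive days, vehicle 0.2% DMSO; gain of signal fitted against DMSO, cytotoxicity flagged by phase-contrast morphology.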

[17] = read-out: sulfotransferase (SULT2A), SULT2A1 (gene 6822); test: CLD_SULT2A_24hr: CellzDirect (CLD) Gene Expression Assay for sulfotransferase (SULT2A) at 24 hours (AID 2283694)
Method in brief: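 mRNA is measured by qNPA: probe hybridisation, S1 nuclease digestion, chemiluminescence, in lysates from human primary hepatocytes harvested 24 h after daily dosing. Vehicle was 0.2% DMSO. Phase-contrast microscopy flagged cytotoxicity (yes/no).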

[18] = read-out: ABC Transporter (ABCB11), ABCB11 (gene 8647); test: CLD_ABCB11_48hr: CellzDirect (CLD) Gene Expression Assay for ABC Transporter (ABCB11) at 48 hours (AID 2283697)
Method in brief: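 Induction of ABCB11 mRNA relative to 0.2% DMSO, measured at 48 h by qNPA chemiluminescence. Cultured human hepatocytes (two donors) received fresh dosing solutions at several concentrations on two consecutive days.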

Measured: AC50

Sequence of Cytochrome P450 3A4 (Homo sapiens) (P08684 whole entry, looked up): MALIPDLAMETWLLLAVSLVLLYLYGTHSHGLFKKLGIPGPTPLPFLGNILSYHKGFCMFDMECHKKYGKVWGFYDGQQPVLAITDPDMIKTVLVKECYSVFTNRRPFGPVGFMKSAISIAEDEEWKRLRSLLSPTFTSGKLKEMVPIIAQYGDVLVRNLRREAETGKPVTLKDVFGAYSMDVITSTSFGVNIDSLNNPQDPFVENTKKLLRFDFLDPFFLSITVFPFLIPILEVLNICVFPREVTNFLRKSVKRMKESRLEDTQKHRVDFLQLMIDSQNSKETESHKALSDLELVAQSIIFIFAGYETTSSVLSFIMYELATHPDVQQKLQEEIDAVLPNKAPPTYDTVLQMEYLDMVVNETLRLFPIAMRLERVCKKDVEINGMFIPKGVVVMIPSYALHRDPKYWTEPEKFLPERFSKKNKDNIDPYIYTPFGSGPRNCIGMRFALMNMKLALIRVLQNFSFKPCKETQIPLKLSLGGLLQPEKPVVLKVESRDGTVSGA
Sequence of Broad substrate specificity ATP-binding cassette transporter ABCG2 (Homo sapiens) (Q9UNQ0 whole entry, looked up): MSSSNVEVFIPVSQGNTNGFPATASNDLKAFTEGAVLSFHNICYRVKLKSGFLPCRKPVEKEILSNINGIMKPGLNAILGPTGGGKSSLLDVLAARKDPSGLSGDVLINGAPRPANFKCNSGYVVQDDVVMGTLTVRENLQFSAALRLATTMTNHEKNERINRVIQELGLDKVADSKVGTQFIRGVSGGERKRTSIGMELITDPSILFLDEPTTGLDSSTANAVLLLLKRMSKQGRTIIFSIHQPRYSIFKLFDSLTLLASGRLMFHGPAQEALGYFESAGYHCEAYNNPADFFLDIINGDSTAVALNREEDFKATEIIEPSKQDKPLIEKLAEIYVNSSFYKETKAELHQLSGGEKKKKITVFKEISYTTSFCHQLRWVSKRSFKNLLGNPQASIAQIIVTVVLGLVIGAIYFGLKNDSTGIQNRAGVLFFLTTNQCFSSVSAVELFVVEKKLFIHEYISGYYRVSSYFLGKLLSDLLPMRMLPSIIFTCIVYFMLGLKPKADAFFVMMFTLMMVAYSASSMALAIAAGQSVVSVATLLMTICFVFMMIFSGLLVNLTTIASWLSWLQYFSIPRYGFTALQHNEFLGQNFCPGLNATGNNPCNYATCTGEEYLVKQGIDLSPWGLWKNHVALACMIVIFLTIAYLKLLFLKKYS
Sequence of Cytochrome P450 2C19 (Homo sapiens) (P33261 whole entry, looked up): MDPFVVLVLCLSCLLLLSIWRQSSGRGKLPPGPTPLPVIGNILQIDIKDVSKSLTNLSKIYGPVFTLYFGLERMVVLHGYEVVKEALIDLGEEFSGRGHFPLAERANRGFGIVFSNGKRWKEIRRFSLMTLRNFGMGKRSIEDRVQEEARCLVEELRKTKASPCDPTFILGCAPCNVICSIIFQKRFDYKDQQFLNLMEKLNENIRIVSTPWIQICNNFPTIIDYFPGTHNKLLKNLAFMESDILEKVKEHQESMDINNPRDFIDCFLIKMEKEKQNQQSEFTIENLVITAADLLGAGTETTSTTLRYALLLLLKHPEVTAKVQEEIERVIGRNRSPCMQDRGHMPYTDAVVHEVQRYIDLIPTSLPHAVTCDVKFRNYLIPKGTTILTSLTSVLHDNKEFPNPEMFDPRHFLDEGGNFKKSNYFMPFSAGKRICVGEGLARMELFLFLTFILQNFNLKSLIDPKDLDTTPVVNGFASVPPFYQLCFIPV
Sequence of Glyceraldehyde-3-phosphate dehydrogenase (Homo sapiens) (P04406 whole entry, looked up): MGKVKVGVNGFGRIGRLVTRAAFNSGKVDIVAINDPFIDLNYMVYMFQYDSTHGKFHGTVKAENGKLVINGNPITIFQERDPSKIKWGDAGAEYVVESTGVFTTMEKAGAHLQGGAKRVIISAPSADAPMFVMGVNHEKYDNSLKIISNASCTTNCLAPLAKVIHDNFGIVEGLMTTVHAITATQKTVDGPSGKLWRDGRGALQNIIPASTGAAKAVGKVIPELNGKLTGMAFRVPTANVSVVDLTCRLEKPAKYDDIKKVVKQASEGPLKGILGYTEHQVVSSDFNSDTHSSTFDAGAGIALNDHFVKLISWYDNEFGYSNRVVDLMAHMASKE

CC1(C)C(C=C(Cl)Cl)C1C(=O)OC(C#N)c1cccc(Oc2ccccc2)c1 (stereo not given)
active: [3] 6.01 µM | [6] 14.6 µM | [8] 6.03 µM
inactive: [1] | [2] | [4] | [5] | [7] | [9]

CCCCOCN(C(=O)CCl)c1c(CC)cccc1CC
active: [10] 3.57 µM | [6] 9.38 µM | [7] 11.5 µM | [12] 20 µM
inactive: [1] | [2] | [3] | [11] | [9]

Nc1c(Cl)c(Cl)nc(C(=O)O)c1Cl
inactive: [3] | [10] | [4] | [11] | [7] | [13] | [8]
active: [6] 5.16 µM

Cc1c(COC(=O)[C@@H]2[C@H](/C=C(\Cl)C(F)(F)F)C2(C)C)cccc1-c1ccccc1
inactive: [1] | [2] | [5] | [6] | [15] | [13] | [12]
active: [3] 20 µM | [10] 4.01 µM | [14] 3.39 µM | [7] 20 µM | [9] 5.45 µM

CNC(=O)N(C)c1nnc(C(C)(C)C)s1
not listed: [5] | [8] | [9] | [10] | [14] | [17] | [18]
inactive: all other assays above

CCN(CC)c1nc(C)cc(OP(=S)(OC)OC)n1
active: [10] 3.58 µM | [6] 7.6 µM | [7] 9.28 µM
inactive: [3] | [9]

CC1(C)C(C(=O)OC(C#N)c2cccc(Oc3ccccc3)c2)C1(C)C (stereo not given)
active: [3] 5.68 µM | [10] 20 µM
inactive: [1] | [2] | [4] | [5] | [6] | [15] | [7] | [12] | [9]

CC1(C)CCC(=Cc2ccc(Cl)cc2)C1(O)Cn1cncn1 (stereo not given)
active: [6] 1.66 µM | [7] 3.17 µM
inactive: [17] | [2] | [3] | [5] | [15] | [9]

O=C(Nc1ccccc1-c1ccc(Cl)cc1)c1cccnc1Cl
active: [6] 4.95 µM | [7] 20 µM
inactive: [2] | [3] | [11] | [12] | [8] | [9]

COC(=O)NS(=O)(=O)c1ccc(N)cc1
not listed: [12] | [14] | [15] | [17]
inactive: all other assays above
